# Test results from PubChem BioAssay (EPA / NIEHS).
# Results filed as inconclusive are left out. Active and inactive are the calls of the source. How the source made its calls: active means hit-call score of the fitted dose curve at least 0.9, where 1 is the maximum; inconclusive means response in the unintended direction; inactive means score below 0.9.
# Target: human Retinoic Acid Receptor gamma (RARg), RARG (gene 5916) (UniProt P13631)
# Test: ATG_RARg_TRANS: Attagene TRANS-FACTORIAL HepG2 Assay for human Retinoic Acid Receptor gamma (RARg) (AID 2283009)
# Description: ATG_TRANS is a cell-based, multiplexed-readout assay that uses HepG2, a human liver cell line, with measurements taken at 24 hours after chemical dosing in a 24-well plate.ATG_RARg_TRANS is one of 30 assay component(s) measured or calculated from the ATG_TRANS assay. It is designed to make measurements of mRNA induction, a form of inducible reporter, as detected with fluorescence intensity signals by Reverse transcription polymerase chain reaction (RT-PCR) and Capillary electrophoresis technology.Data from the assay component ATG_RARg_TRANS was analyzed into 1 assay endpoint. This assay endpoint, ATG_RARg_TRANS, was analyzed in the positive analysis fitting direction relative to DMSO as the negative control and baseline of activity. Using a type of inducible reporter, measures of mRNA for gain-of-signal activity can be used to understand the reporter gene at the transcription factor-level as they relate to the gene RARG. Furthermore, this assay endpoint can be referred to as a primary readout, because this assay has produced multiple assay endpoints where this one serves a reporter gene function. To generalize the intended target to other relatable targets, this assay endpoint is annotated to the nuclear receptor intended target family, where the subfamily is non-steroidal.
# Human liver HepG2 cells are transiently transfected with multiple reporter transcription units (MRTUs) in 6-well plates using FuGene 6 reagent (Roche; 3 ml FuGene/1 mg DNA). The MRTU constructs are regulated by a cis-regulating element (promoter). […] A major difference between the CIS and TRANS system is that in CIS activities of endogenous TFs are measured, whereas the TRANS assay evaluates changes in activities of exogenous, chimeric NR-Gal4 proteins. […] At the end of 24 hour incubation, total RNA was isolated using TriZol reagent (Invitrogen). The isolated RNA is then reverse-transcribed using oligo(dT) primer and Mo-MLV reverse transcriptase (Invitrogen) with DNAse I (Ambion) treatment for 30 min. The one-tenth of the produced cDNA was amplified by PCR using Taq DNA polymerase (Invitrogen) and two reporter sequence-specific primers. The PCR products were fluorescently labeled by primer extension with 6-arboxyfluorescein (6-FAM) 5'-labeled reporter sequence-specific primer (2 min at 95 C, 20 s at 68 C and 10 min at 72 C) and these products were digested with 5U of HpaI (New England Biolabs) for 2h at 37 C. […] The raw capillary electrophoresis data was processed using Attagraph software (Attagene).
# human Retinoic Acid Receptor gamma (RARg), RARG (gene 5916), sequence (P13631 whole entry, looked up): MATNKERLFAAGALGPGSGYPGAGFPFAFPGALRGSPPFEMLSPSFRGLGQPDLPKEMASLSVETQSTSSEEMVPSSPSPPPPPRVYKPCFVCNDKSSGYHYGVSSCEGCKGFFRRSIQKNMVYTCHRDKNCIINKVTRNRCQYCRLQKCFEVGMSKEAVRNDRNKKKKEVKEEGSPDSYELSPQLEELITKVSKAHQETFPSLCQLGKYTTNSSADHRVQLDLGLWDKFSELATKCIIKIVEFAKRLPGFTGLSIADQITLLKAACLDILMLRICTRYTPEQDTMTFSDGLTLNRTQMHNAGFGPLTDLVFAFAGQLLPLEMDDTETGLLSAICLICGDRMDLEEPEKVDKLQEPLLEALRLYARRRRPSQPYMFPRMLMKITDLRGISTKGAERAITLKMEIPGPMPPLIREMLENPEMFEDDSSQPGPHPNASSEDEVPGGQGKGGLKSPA
row,Compound,outcome
1,Cc1cccc(C)c1[N+](=O)[O-],inactive
2,CCCCCC(CO)CCC (centres undefined),inactive
3,CC1CCC(C(C)CS)CC1S (centres undefined),inactive
4,CCOC(=O)c1ccccc1OC,inactive
5,CCCCC[Si](OCC)(OCC)OCC,inactive
6,CCCCNC(=O)NS(=O)(=O)c1ccc(N)cc1,inactive
7,CNC[C@H](O)c1cccc(O)c1,inactive
8,O=C(O)CCCCCCCC(=O)O,inactive
9,O=C(O)CN(CCN(CC(=O)O)CC(=O)O)CCN(CC(=O)O)CC(=O)O,inactive
10,CC(=O)c1c(C)cc(C(C)(C)C)cc1C,inactive
11,CC1CC(OC(=O)c2ccccc2O)CC(C)(C)C1 (centres undefined),inactive
12,C=CC(=O)OCCOCCOCC,inactive
13,O=CCCc1ccccc1,inactive
14,CC(CN1c2ccccc2Sc2ccccc21)N(C)C (centres undefined),inactive
15,C=O,inactive
16,CCCCCNCCCCC,inactive
17,NCCCCCCN,inactive

row,Compound,outcome
1,CC(C)=CCC[C@](C)(O)[C@@H]1CC=C(C)CC1,inactive
2,O=C1CCCCCCCCCCOCCCCO1,inactive
3,COC(C)CCO (centres undefined),inactive
4,CN1Cc2c(N)cccc2C(c2ccccc2)C1 (centres undefined),inactive
5,C=CC[N+](C)(C)CC=C,inactive
6,CCCCCCOC(=O)CCCCC,inactive
7,O=c1cc(-c2ccccc2)oc2cc(O)cc(O)c12,inactive
8,CCCC[n+]1ccccc1,inactive
9,CCCCCOC(=O)CCC,inactive
10,O=C[C@@H](O)[C@H](O)[C@H](O)CO,inactive
11,O=c1oc(=O)c2cc3c(=O)oc(=O)c3cc12,inactive
12,CCC(C)CCCC(C)(C)O (centres undefined),inactive
13,CC(C)C[C@H]1C(=O)N2CCC[C@H]2[C@]2(O)O[C@](NC(=O)[C@@H]3C=C4c5cccc6[nH]c(Br)c(c56)C[C@H]4N(C)C3)(C(C)C)C(=O)N12,inactive
14,O=C[C@H](O)[C@H](O)[C@H](O)CO,inactive
15,COCCCOc1ccnc(CS(=O)c2nc3ccccc3[nH]2)c1C (centres undefined),inactive
16,CN(C)C(=N)N=C(N)N,inactive
17,Cc1ccc2ccccc2n1,inactive
